# Laboratory results taken from paper PMC7862700, “An all-to-all approach to the identification of sequence-specific readers for epigenetic DNA modifications on cytosine”.
# Legend:
# Experiment in all cases: DAPPL (digital affinity profiling via proximity ligation, sequencing); 10 mM Tris-HCl pH 7.5, 50 mM NaCl, 1 mM DTT, 4% glycerol, room temperature, 30 min; GST-TFs on glutathione beads, 16-mer random dsDNA library, 0.1% formaldehyde crosslink after washing; high values mean tight binding
# [1] = biological target: T1, FLI1 (Homo sapiens, UniProt Q01543 1-452); details: protein: recombinant; tags: N-terminal GST; dsDNA, one strand shown
# T1 sequence: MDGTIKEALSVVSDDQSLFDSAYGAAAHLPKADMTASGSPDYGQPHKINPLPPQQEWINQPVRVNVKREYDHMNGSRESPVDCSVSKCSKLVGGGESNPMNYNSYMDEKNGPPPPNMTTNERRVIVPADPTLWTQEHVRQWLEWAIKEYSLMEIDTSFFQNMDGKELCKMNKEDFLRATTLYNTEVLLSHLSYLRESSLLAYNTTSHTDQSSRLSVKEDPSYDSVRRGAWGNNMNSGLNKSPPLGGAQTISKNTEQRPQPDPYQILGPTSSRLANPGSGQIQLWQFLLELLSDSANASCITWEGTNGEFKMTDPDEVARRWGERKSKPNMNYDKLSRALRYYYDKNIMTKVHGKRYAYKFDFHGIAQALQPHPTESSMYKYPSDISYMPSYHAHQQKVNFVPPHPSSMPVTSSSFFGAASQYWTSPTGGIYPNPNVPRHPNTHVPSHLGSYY
# In short: (§1)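 Binding signal is given per hexamer as its read frequency for a factor divided by its frequency in the tag-only sample. GST-fused human transcription factors were expressed in yeast, captured on glutathione beads, barcoded with DNA and pooled with that sample, then incubated with 200 nmole of a 16-mer random double-stranded DNA library in Tris/NaCl/DTT/glycerol buffer for 30 min at room temperature. The pools were then washed, crosslinked, proximity-ligated, amplified by PCR and sequenced on an Illumina NextSeq500.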
# [2] = biological target: T2, ELK1 (Homo sapiens, UniProt P19419 1-428); details: protein: recombinant; tags: N-terminal GST; dsDNA, one strand shown
# T2 sequence: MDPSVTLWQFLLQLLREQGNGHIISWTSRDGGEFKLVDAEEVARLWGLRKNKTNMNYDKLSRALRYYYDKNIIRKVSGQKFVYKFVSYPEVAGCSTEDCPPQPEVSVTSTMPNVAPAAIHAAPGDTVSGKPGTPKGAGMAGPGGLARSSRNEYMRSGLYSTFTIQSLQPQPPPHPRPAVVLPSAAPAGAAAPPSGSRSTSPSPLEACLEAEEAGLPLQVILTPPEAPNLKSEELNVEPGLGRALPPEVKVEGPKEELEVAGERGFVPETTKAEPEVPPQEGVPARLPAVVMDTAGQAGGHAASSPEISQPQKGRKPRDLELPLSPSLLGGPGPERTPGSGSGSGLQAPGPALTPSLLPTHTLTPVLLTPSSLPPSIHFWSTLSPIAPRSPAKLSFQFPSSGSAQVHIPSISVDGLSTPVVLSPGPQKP
# In short: as §1
# [3] = biological target: T3, GABPA (Homo sapiens, UniProt Q06546 1-454); details: protein: recombinant; tags: N-terminal GST; dsDNA, one strand shown
# T3 sequence: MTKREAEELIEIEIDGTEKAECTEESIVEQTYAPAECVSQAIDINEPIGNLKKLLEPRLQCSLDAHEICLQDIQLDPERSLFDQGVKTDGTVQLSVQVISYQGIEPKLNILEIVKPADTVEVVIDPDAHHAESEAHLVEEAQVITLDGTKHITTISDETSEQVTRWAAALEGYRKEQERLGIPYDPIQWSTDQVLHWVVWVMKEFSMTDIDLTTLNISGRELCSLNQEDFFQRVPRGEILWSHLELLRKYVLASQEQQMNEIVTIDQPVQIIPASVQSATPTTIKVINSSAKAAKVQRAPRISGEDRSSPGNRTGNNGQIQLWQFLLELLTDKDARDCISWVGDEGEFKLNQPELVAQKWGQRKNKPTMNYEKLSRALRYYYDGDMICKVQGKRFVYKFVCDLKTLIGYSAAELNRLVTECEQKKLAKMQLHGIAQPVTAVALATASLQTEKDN
# In short: as §1
# [4] = biological target: T4, ERG (Homo sapiens, UniProt P11308 1-479); details: protein: recombinant; tags: N-terminal GST; dsDNA, one strand shown
# T4 sequence: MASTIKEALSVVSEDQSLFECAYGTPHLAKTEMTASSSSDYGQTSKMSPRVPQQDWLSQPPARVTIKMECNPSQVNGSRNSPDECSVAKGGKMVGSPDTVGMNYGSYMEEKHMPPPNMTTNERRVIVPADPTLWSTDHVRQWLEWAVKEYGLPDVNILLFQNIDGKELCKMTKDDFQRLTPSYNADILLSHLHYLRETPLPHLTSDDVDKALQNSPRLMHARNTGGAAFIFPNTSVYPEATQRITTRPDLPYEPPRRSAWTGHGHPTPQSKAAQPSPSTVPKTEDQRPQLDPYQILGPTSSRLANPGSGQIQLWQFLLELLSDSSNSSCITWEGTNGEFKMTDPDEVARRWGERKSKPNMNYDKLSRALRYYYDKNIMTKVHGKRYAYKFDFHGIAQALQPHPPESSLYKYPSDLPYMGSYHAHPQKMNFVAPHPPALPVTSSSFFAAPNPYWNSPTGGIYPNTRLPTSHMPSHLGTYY
# In short: as §1
# [5] = biological target: ELF1 (Homo sapiens, UniProt P32519 1-619); details: protein: recombinant; tags: N-terminal GST; dsDNA, one strand shown
# Chain of ELF1 (P32519 whole entry): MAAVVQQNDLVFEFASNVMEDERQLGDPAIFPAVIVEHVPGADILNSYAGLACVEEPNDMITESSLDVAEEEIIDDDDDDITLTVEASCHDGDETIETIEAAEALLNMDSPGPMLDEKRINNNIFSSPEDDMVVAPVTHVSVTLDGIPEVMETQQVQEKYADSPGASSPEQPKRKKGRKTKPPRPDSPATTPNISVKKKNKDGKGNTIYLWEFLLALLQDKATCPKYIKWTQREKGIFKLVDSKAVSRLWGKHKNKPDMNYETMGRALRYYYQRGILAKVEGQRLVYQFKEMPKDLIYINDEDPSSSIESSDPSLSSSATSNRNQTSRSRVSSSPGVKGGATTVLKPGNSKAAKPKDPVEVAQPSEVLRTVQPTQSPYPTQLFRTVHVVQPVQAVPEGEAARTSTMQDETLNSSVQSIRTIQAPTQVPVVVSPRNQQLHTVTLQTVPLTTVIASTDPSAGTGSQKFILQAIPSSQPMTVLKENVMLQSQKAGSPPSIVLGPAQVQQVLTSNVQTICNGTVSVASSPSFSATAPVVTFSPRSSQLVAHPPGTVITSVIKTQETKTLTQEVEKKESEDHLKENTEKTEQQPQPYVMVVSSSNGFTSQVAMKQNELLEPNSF
# In short: as §1
# [6] = biological target: T5, EHF (Homo sapiens, UniProt Q9NZC4 1-300); details: protein: recombinant; tags: N-terminal GST; dsDNA, one strand shown
# T5 sequence: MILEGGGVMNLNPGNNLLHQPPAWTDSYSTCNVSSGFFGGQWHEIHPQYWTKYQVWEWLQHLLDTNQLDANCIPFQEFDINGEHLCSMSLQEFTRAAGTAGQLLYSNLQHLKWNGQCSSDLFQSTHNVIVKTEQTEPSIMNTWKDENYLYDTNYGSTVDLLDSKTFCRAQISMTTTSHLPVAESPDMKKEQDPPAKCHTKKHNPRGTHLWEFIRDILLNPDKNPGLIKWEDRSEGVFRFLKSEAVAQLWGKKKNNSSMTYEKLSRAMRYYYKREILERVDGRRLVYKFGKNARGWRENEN
# In short: as §1
# [7] = biological target: SPI1 (Homo sapiens, UniProt P17947 1-270); details: protein: recombinant; tags: N-terminal GST; dsDNA, one strand shown
# In short: as §1
# [8] = biological target: SPIB (Homo sapiens, UniProt Q01892 1-262); details: protein: recombinant; tags: N-terminal GST; dsDNA, one strand shown
# Chain of SPIB (Q01892 whole entry): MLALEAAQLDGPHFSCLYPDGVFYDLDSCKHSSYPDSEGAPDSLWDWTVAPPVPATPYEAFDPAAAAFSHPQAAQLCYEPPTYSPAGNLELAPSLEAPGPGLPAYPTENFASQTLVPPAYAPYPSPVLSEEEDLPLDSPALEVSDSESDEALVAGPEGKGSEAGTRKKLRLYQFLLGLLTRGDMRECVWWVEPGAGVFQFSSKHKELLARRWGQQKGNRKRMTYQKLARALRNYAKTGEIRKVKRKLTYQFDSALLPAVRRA
# In short: as §1
# [9] = biological target: T6, ELK3 (Homo sapiens, UniProt P41970 1-407); details: protein: recombinant; tags: N-terminal GST; dsDNA, one strand shown
# T6 sequence: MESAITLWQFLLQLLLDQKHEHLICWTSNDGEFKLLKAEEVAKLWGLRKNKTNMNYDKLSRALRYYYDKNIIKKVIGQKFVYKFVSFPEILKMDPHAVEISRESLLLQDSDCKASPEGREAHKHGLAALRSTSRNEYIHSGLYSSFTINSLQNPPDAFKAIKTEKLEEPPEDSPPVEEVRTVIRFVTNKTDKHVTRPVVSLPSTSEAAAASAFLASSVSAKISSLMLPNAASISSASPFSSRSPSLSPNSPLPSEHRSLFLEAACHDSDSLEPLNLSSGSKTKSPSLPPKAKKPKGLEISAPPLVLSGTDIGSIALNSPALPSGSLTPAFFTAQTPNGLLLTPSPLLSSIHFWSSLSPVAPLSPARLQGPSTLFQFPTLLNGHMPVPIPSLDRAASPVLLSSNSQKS
# In short: as §1
# [10] = biological target: T7, FEV (Homo sapiens, UniProt Q99581 1-238); details: protein: recombinant; tags: N-terminal GST; dsDNA, one strand shown
# T7 sequence: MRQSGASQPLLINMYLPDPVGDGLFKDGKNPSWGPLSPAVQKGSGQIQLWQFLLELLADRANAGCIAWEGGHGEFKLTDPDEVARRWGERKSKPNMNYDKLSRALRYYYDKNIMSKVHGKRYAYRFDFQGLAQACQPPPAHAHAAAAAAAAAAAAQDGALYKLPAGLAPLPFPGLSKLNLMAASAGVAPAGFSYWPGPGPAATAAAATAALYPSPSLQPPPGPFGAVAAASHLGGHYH
# In short: as §1
# [11] = biological target: ETV5 (Homo sapiens, UniProt P41161 1-510); details: protein: recombinant; tags: N-terminal GST; dsDNA, one strand shown
# Chain of ETV5 (P41161 whole entry): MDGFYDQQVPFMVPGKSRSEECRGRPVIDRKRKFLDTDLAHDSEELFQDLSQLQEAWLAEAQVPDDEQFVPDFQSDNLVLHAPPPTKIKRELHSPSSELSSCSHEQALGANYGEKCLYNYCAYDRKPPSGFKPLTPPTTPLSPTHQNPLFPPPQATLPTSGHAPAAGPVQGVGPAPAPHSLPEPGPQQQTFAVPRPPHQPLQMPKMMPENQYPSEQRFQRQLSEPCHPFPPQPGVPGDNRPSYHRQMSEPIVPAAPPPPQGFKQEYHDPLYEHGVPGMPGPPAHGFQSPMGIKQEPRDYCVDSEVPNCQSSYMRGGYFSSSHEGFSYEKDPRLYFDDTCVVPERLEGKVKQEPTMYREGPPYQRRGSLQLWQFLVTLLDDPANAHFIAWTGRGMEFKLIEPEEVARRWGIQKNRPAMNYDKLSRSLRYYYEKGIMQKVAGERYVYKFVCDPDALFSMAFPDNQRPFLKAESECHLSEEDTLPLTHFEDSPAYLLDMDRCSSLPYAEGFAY
# In short: as §1
# [12] = biological target: HSF1 (Homo sapiens, UniProt Q00613 1-529); details: protein: recombinant; tags: N-terminal GST; chain copies: 3; dsDNA, one strand shown
# Chain of HSF1 (Q00613 whole entry): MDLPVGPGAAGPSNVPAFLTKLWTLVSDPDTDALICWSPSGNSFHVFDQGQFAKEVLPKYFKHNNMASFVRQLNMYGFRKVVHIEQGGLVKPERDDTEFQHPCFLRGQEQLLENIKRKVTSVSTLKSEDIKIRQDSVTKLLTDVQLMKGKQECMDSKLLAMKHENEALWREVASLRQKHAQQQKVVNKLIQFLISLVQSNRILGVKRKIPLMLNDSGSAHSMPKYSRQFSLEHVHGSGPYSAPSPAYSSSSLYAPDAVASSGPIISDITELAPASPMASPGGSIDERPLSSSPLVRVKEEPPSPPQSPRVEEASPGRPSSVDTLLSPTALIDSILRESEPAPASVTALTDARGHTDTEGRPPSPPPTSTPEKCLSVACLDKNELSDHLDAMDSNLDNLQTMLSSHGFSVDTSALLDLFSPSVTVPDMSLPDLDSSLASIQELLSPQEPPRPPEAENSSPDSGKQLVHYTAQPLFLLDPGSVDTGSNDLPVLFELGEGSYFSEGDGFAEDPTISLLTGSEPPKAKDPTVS
# In short: as §1
# [13] = biological target: T8, SPIC (Homo sapiens, UniProt Q8N5J4 1-248); details: protein: recombinant; tags: N-terminal GST; dsDNA, one strand shown
# T8 sequence: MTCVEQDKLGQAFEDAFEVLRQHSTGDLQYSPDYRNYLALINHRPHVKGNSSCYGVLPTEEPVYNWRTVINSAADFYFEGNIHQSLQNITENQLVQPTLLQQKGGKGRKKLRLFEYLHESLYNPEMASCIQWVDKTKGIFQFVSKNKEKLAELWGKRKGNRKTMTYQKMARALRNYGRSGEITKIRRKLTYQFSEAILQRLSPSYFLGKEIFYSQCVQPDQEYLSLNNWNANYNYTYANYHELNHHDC
# In short: as §1
# [14] = biological target: ELF4 (Homo sapiens, UniProt Q99607 1-663); details: protein: recombinant; tags: N-terminal GST; dsDNA, one strand shown
# Chain of ELF4 (Q99607 whole entry): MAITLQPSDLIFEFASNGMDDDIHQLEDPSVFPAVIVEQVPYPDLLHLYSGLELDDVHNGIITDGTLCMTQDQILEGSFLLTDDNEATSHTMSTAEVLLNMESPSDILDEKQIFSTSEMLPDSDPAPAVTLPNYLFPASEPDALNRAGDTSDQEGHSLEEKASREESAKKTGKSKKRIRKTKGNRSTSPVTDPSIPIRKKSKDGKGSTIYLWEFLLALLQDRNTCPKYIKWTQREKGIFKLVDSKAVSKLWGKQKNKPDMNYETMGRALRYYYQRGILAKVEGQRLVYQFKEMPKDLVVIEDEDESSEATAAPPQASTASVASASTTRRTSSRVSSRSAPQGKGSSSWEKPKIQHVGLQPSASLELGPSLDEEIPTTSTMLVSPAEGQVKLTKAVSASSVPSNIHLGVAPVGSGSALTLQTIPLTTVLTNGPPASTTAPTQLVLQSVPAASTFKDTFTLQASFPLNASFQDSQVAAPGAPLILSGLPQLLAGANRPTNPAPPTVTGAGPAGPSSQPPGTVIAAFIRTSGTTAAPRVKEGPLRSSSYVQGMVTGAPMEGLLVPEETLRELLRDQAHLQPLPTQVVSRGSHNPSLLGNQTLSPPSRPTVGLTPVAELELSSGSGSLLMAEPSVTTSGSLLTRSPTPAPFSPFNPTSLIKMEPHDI
# In short: as §1
# [15] = biological target: T9, ELK4 (Homo sapiens, UniProt P28324-2 1-405); details: protein: recombinant; tags: N-terminal GST; dsDNA, one strand shown
# T9 sequence: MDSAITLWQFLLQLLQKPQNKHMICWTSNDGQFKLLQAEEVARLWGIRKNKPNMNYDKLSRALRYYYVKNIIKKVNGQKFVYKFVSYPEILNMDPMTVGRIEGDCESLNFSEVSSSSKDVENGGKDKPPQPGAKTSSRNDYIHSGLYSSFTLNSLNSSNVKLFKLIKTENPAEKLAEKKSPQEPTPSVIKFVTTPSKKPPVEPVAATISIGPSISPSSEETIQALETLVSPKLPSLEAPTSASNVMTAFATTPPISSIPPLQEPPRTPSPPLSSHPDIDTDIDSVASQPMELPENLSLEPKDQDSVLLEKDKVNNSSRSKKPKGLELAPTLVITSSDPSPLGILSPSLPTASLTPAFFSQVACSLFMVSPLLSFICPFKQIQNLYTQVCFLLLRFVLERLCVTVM
# In short: as §1
# [16] = biological target: T10, ETV2 (Homo sapiens, UniProt O00321 1-342); details: protein: recombinant; tags: N-terminal GST; dsDNA, one strand shown
# T10 sequence: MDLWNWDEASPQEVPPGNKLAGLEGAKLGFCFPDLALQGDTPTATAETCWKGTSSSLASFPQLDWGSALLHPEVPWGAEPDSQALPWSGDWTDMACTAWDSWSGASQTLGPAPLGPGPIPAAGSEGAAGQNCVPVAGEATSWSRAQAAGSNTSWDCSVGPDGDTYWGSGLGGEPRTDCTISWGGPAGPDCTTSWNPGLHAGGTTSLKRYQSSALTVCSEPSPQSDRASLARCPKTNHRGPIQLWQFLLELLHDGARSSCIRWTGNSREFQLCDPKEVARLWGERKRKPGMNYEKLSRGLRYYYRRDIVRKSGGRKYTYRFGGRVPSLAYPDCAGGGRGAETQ
# In short: as §1
# [17] = biological target: T11, ELF3 (Homo sapiens, UniProt P78545 1-371); details: protein: recombinant; tags: N-terminal GST; dsDNA, one strand shown
# T11 sequence: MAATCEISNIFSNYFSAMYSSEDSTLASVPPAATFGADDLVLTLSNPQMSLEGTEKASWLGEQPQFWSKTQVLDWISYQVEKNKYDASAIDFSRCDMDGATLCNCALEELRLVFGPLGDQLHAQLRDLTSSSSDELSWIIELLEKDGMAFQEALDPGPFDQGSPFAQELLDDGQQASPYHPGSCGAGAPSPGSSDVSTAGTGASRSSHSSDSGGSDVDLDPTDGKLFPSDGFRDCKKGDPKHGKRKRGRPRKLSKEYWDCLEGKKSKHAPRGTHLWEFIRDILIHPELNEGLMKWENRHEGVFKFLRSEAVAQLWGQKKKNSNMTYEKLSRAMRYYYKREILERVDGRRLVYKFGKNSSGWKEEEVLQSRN
# In short: as §1
# [18] = biological target: CRX (Homo sapiens, UniProt O43186 1-299); details: protein: recombinant; tags: N-terminal GST; dsDNA, one strand shown
# Chain of CRX (O43186 whole entry): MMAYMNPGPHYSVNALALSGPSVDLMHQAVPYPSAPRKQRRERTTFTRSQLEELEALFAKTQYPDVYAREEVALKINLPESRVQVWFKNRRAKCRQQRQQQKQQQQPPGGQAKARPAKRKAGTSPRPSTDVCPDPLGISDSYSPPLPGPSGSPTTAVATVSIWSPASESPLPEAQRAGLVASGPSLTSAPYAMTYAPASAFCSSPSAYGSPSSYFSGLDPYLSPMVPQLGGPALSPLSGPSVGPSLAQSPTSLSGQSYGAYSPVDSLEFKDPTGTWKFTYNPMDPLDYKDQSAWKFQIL
# In short: as §1
# [19] = biological target: ETV1 (Homo sapiens, UniProt P50549 1-477); details: protein: recombinant; tags: N-terminal GST; dsDNA, one strand shown
# Chain of ETV1 (P50549 whole entry): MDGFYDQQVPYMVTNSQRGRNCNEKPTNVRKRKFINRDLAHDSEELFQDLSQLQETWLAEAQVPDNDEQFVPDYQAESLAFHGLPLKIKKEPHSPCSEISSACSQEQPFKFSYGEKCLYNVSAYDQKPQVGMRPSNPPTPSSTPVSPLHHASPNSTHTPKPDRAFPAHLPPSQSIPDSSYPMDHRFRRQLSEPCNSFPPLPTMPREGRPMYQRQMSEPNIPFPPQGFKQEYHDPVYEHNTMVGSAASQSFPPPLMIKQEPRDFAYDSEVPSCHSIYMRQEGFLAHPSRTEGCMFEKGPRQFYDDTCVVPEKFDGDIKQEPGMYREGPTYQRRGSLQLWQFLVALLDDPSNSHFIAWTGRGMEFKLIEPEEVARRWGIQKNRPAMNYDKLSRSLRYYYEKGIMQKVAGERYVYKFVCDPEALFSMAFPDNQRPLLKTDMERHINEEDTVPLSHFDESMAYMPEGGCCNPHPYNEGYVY
# In short: as §1
sequence,measurement,setting,value
CCCTAT,binding signal,[1],"1.33 fold enrichment (6-mer frequency, TF over GST control)"
same,binding signal,[2],"1.33 fold enrichment (6-mer frequency, TF over GST control)"
same,binding signal,[3],"1.32 fold enrichment (6-mer frequency, TF over GST control)"
same,binding signal,[4],"1.32 fold enrichment (6-mer frequency, TF over GST control)"
same,binding signal,[5],"1.32 fold enrichment (6-mer frequency, TF over GST control)"
same,binding signal,[6],"1.25 fold enrichment (6-mer frequency, TF over GST control)"
same,binding signal,[7],"1.45 fold enrichment (6-mer frequency, TF over GST control)"
same,binding signal,[8],"1.35 fold enrichment (6-mer frequency, TF over GST control)"
same,binding signal,[9],"1.46 fold enrichment (6-mer frequency, TF over GST control)"
same,binding signal,[10],"1.39 fold enrichment (6-mer frequency, TF over GST control)"
same,binding signal,[11],"1.29 fold enrichment (6-mer frequency, TF over GST control)"
same,binding signal,[12],"1.13 fold enrichment (6-mer frequency, TF over GST control)"
same,binding signal,[13],"1.2 fold enrichment (6-mer frequency, TF over GST control)"
same,binding signal,[14],"1.37 fold enrichment (6-mer frequency, TF over GST control)"
same,binding signal,[15],"1.29 fold enrichment (6-mer frequency, TF over GST control)"
same,binding signal,[16],"1.33 fold enrichment (6-mer frequency, TF over GST control)"
same,binding signal,[17],"1.29 fold enrichment (6-mer frequency, TF over GST control)"
same,binding signal,[18],"1.17 fold enrichment (6-mer frequency, TF over GST control)"
same,binding signal,[19],"1.37 fold enrichment (6-mer frequency, TF over GST control)"
